Assay results: the supplement of paper PMC11732987, “Enantioselective OTUD7B fragment discovery through chemoproteomics screening and high-throughput optimisation” (Communications Chemistry, 2025)

Key:
Assay in all cases: log2 ratio of Biotin-Ahx-Ub-VS probe labelling (fragment/DMSO); higher = less target engagement (more negative = stronger competition), active = hit call of the paper (q ≤ 0.05, log2 ratio ≤ -1)
Conditions in all cases: compound concentration: 200 uM; treatment time: 3 h
USP19 = target: T1, USP19 (UniProt O94966)
T1 sequence (whole entry): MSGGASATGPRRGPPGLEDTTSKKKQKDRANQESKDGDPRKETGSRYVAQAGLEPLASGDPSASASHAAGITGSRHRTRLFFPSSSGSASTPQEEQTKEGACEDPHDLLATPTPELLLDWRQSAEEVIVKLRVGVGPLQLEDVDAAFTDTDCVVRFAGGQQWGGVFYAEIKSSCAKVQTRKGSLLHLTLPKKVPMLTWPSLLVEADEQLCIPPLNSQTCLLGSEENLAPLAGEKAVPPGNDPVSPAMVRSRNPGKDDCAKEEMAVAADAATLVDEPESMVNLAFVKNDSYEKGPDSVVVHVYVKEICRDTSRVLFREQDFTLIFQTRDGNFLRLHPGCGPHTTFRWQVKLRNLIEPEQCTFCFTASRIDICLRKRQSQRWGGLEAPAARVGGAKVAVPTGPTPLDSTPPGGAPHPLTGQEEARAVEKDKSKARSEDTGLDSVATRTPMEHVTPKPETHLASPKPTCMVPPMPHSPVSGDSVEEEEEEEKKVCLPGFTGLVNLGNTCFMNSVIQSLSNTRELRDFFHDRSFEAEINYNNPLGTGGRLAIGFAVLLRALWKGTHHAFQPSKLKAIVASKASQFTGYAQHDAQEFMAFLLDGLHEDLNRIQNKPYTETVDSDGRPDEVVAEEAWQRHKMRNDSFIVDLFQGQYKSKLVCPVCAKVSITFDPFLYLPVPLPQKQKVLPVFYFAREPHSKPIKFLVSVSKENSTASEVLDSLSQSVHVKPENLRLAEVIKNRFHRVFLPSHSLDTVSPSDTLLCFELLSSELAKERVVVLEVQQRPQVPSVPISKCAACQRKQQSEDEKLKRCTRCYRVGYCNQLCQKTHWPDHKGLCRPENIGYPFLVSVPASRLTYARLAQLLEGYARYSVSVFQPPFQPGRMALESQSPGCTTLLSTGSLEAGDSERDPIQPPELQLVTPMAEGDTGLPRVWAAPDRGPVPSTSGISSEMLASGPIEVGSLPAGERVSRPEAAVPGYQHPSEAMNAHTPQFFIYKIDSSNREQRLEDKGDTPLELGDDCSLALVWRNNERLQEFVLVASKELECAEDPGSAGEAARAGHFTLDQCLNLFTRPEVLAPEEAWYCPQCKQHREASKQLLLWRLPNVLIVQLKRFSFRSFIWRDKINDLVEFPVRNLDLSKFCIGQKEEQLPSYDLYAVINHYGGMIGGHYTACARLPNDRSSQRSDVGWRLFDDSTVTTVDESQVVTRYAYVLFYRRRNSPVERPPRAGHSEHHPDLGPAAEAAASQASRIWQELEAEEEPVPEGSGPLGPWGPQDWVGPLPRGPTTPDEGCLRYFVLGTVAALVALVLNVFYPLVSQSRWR
Summary of the method: (§1)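 HEK293T lysate in Tris/CHAPS/IGEPAL buffer with protease inhibitors (495 µg per sample) was given fragment at 200 µM or vehicle for 3 h, in triplicate. It then received Biotin-Ahx-Ub-VS at 0.5 µM final for 1 h. Labelled DUBs were NeutrAvidin-enriched, digested with LysC and trypsin, and run by diaPASEF LC-MS/MS. Values are average log2 fragment/vehicle ratios by unpaired t-test on global-median-normalised Spectronaut quantities of proteins with ≥2 unique peptides.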

USP22 = target: T2, USP22 (UniProt Q9UPT9)
T2 sequence (whole entry): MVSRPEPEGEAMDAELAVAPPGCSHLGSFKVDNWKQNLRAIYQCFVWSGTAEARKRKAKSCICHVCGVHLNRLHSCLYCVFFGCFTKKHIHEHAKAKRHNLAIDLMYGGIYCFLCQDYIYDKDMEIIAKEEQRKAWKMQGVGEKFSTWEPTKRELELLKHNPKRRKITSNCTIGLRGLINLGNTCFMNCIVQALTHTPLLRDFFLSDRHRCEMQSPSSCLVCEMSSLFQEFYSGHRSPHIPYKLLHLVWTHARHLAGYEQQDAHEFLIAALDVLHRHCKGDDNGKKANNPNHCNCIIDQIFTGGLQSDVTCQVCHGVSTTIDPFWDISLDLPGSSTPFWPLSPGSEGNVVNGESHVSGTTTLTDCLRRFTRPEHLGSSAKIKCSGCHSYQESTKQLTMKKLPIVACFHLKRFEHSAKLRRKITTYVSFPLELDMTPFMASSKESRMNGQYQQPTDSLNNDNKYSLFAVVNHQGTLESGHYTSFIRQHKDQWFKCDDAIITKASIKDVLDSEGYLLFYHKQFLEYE
Summary of the method: as §1

USP24 = USP24 (UniProt Q9UPU5)
Summary of the method: as §1

USP25 = target: T3, USP25 (UniProt Q9UHP3)
T3 sequence (whole entry): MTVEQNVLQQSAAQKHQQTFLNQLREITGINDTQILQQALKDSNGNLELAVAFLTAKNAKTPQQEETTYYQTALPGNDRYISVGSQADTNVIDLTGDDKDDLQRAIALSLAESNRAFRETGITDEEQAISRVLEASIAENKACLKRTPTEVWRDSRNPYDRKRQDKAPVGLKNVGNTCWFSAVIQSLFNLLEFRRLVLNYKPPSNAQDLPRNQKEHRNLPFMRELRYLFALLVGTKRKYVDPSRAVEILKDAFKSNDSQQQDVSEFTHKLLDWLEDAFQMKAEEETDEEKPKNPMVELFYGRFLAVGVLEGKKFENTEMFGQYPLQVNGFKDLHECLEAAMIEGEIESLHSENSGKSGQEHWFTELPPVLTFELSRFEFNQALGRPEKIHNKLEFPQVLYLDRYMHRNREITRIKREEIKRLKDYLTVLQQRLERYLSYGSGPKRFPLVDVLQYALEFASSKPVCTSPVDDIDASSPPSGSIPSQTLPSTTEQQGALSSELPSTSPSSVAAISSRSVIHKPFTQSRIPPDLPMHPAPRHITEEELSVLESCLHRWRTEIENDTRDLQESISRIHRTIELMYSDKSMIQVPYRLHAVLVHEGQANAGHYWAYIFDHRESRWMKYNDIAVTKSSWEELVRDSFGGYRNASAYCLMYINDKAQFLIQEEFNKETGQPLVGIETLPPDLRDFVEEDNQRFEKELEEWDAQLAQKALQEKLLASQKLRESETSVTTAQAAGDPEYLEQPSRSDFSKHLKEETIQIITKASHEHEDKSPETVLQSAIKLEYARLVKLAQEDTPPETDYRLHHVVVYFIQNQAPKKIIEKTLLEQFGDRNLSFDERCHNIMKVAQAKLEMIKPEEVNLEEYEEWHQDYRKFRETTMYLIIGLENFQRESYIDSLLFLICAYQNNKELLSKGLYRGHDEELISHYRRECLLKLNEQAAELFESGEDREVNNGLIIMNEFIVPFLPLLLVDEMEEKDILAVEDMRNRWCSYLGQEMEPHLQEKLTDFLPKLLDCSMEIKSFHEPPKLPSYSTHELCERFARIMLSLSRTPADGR
Summary of the method: as §1

USP28 = target: T4, USP28 (UniProt Q96RU2)
T4 sequence (whole entry): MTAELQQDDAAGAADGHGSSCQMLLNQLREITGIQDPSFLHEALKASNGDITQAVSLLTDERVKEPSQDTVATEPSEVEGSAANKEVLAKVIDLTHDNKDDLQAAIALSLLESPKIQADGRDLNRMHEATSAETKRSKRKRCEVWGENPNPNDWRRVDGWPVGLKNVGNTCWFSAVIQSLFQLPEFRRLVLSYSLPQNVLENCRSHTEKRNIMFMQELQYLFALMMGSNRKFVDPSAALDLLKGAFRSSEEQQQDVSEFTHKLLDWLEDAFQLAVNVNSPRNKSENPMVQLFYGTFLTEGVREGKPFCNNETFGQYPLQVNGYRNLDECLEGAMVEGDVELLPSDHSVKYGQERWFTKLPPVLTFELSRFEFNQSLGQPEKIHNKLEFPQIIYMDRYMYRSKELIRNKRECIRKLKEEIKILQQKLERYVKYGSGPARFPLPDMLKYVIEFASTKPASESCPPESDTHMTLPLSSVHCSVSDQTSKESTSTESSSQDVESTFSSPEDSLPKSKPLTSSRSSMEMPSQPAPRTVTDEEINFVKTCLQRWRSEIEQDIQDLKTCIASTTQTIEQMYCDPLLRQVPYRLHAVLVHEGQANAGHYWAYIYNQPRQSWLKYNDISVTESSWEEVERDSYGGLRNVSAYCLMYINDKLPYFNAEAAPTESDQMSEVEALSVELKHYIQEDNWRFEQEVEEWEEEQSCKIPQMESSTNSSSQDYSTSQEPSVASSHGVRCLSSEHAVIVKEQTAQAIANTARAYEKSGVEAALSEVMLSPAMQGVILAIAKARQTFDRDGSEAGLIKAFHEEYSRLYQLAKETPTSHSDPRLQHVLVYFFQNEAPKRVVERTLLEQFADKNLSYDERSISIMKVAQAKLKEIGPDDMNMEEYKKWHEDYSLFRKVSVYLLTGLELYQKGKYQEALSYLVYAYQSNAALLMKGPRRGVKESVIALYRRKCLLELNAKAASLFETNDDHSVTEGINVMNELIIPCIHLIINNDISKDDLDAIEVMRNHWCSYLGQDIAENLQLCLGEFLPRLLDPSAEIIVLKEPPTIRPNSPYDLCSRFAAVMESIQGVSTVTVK
Summary of the method: as §1

Measured: log2 ratio of Biotin-Ahx-Ub-VS probe labelling

USP24, sequence (Q9UPU5 whole entry): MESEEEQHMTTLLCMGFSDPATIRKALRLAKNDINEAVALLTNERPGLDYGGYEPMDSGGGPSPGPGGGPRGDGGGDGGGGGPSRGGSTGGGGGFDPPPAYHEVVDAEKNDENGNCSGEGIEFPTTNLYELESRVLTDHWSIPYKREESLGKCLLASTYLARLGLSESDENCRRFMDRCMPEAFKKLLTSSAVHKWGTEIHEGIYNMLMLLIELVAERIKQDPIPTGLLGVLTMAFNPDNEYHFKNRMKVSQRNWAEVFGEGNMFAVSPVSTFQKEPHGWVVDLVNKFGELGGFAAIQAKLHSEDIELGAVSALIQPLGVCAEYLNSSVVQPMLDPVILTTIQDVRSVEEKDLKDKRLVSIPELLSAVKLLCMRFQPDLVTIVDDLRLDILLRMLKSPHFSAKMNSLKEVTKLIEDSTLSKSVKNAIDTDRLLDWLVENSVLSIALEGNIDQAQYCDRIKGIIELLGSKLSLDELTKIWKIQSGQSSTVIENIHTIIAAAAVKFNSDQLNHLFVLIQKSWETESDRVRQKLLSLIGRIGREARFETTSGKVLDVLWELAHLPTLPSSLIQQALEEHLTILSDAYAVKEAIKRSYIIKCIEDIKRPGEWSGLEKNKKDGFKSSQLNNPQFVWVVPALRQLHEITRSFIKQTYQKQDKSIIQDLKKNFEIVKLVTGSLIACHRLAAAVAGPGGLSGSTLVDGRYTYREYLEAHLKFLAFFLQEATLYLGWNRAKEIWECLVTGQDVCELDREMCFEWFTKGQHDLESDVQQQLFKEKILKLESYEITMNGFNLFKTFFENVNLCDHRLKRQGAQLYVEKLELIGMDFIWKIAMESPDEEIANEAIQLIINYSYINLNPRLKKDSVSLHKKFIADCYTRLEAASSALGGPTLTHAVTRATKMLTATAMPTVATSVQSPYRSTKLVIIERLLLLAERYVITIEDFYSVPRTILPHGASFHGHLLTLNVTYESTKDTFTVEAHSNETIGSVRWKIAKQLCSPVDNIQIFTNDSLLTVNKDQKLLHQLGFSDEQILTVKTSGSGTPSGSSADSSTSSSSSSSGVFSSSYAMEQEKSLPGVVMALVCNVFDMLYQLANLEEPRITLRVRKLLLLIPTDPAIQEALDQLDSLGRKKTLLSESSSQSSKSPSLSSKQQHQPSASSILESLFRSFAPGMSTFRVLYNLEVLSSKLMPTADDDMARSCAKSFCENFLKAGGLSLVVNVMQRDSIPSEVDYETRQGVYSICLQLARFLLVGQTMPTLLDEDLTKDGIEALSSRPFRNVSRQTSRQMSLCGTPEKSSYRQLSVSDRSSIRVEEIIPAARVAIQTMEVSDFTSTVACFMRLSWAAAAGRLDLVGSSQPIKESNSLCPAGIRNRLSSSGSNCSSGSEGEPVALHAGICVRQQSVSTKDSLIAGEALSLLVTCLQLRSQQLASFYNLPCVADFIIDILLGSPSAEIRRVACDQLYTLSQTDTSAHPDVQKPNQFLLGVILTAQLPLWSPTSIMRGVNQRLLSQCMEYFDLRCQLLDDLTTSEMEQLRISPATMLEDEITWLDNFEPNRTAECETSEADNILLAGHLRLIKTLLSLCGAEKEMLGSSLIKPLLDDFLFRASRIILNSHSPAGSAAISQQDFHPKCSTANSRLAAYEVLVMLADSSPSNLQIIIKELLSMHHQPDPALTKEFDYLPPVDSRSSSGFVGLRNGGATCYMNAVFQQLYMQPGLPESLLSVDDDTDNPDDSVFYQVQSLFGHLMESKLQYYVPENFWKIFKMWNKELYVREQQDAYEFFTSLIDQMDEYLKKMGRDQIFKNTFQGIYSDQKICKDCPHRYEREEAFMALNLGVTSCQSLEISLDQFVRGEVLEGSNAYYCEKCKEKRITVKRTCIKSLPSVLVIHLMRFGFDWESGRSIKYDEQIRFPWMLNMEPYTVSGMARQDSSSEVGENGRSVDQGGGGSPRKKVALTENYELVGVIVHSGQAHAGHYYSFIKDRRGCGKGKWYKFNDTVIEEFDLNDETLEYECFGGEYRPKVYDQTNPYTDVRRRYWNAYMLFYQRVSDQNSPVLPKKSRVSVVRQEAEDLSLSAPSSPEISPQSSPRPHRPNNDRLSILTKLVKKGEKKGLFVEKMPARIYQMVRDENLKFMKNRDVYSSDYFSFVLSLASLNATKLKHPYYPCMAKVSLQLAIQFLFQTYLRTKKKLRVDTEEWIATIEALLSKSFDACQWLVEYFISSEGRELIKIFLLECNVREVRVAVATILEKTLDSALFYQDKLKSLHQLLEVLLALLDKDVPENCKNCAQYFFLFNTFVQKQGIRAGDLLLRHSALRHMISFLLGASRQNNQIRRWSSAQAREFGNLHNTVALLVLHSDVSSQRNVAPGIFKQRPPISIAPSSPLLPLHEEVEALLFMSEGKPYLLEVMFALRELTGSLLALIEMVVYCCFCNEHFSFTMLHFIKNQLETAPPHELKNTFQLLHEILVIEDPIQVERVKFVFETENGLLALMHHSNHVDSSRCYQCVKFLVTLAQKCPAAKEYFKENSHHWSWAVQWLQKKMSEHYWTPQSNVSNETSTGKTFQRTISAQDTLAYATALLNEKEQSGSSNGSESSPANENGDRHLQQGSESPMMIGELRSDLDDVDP

O=C(CCl)N1CCN(C(=O)Nc2ccccc2)CC1
inactive: USP19 -0.276 | USP22 0.14 | USP24 0.00221 | USP25 -0.151 | USP28 -0.246
